Compound activity as filed in PubChem.
Compounds with a hit are over-represented: about 1.2% of the library has one in this group of screens.
Akt phos inh: Akt phosphorylation inhibition; actives 0.32% (n = 360,000); activity change, % for hits at 50 µM; AID 651550; Neuro2A IGF-stimulated pAkt S473 HTRF, 20 min; active compounds read low; in the data active = activity change below about -80%; inconclusive = mostly about -51% to -80%; note: % is set by controls: 0 for no effect and ±100 for the full control effect
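Neuro2A cells in DMEM with 0.5% FBS, overnight at 37 deg C, given compound at single 50 µM final, then IGF (6 nM final) for 20 min at 37 deg C. Lysed; phospho-Akt Ser473 by HTRF after 24 h, 665/615 ratio.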
gsp antag: gsp mutant antagonism. AID 624288. gsp-mutant cells, cAMP HTRF, 30 min. actives 0.4% (n = 340,000). Potency, µM (titrated, usually from 76.9 µM), inactives show at the top dose activity change, negative = inhibition, most hits filed as inhibitors; calls by dose curve; cell line not stated here;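 note: intracellular cAMP measured with PDE inhibitor Ro 20-1724 present during compound exposure; potency is the fitted concentration of half-maximal effect; % is set by controls: 0 for no effect and ±100 for the full control effect; nearly all actives have a fitted effect of over 65% in size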
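HTRF cAMP measurement after 30 min RT detection following 30 min, 37C compound treatment alongside […] (added as 300 uM solution) in G418-selected cells seeded at 2000/well and grown 16–24 h.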
RXFP1 ag: agonists of human relaxin receptor RXFP1 | HEK293T-RXFP1 cAMP TR-FRET, 30 min; response scale: percent of porcine relaxin response, buffer zero | actives 0.3% (n = 370,000) | AID 2676 | Potency, µM (doses to about 57.5 µM), for inactives: top-dose activation, actives largely listed as activators | Q9HBX9; active = well fitted activation curve with a large enough effect; inconclusive = small, poorly fitted or top-dose-only effect; note: potency is the fitted concentration of half-maximal effect; % is set by controls: 0 for no effect and ±100 for the full control effect; nearly all actives have a fitted effect of over 60% in size
Target sequence (Q9HBX9 whole entry, looked up): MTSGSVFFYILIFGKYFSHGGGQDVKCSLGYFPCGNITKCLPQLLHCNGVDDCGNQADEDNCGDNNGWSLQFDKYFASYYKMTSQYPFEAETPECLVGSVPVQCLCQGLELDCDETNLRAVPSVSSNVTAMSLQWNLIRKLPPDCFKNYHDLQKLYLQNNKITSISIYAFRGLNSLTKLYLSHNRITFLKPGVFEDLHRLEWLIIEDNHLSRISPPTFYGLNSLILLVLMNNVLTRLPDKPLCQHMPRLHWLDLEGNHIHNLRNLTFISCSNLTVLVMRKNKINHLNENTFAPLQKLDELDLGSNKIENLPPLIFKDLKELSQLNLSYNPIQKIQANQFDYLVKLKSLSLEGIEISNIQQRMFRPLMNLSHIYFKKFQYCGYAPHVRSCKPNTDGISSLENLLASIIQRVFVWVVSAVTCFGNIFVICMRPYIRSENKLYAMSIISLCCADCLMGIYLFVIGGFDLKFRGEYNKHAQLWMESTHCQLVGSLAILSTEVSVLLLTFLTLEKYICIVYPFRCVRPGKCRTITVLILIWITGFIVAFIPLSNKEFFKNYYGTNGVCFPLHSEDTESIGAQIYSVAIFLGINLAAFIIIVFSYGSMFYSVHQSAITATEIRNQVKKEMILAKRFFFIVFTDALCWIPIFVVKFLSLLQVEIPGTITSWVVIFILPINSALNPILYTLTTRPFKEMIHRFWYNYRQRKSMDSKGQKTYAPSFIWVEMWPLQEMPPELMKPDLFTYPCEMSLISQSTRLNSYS
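cAMP rise read by TR-FRET after 30 min, 37C compound exposure (up to 58 uM) in RXFP1-transfected HEK293 cells with Ro 20174 present. EC50 from Hill-equation fits, with 29 nM porcine relaxin as 100% and buffer as basal.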
RXFP1 antagonist: blocks the human relaxin receptor RXFP1 | Q9HBX9 | HEK293-RXFP1, relaxin-stimulated cAMP HTRF, 30 min; active compounds read low | activity change, negative = inhibition, % at 57.5 µM | actives 0.59% (n = 350,000);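 active = activity change of -60% or lower, but not beyond a set lower limit; inconclusive = change between -60% and -40%, or beyond the set limit; inactive = change above -40%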; note: % is set by controls: 0 for no effect and ±100 for the full control effect
gsp ag: gsp mutant agonism | gsp mutant cells, cAMP HTRF, 30 min | Potency, µM (highest dose often 76.9 µM), inactives show at the top dose activation (cAMP increase), most hits filed as activators | actives 0.13% (n = 340,000); active = well fitted activation curve with a large enough effect; inconclusive = small, poorly fitted or top-dose-only effect, or another doubt; inactive = no such curve, though single readings can be large or run the other way; cell line not stated here;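 note: phosphodiesterase inhibitor Ro 20-1724 added with compounds to block cAMP breakdown; potency is the fitted concentration of half-maximal effect; nearly all actives have a fitted effect of over 60% in size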
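Cells in DMEM/10% FBS with G418 were pretreated with compounds in DMSO plus […] (300 uM stock) for 30 min at 37C. cAMP was measured by HTRF (cAMP-d2 plus anti-cAMP antibody-K) after 30 min at room temperature.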
Numbers without * were called inactive; i = inactive; ? = inconclusive; · = no result shown; ! = a repeat was not active; [ ] = dose if it differs, or a comment.

SMILES | Akt phos inh | gsp antag | RXFP1 ag | RXFP1 antagonist | gsp ag
Cc1nc2ccccn2c(=O)c1CCN1CCC(C(=O)c2ccc(F)cc2)CC1 | i | -15.1% | 1.3% | 18.7 | ·
COCCn1nnnc1C(c1ccc2ncccc2c1)N1CCN(c2ccccc2F)CC1 (stereo unspecified) | -103.6%* | 0.0% | 3.2% | -22.9 | 2.6%
Cc1ccc(-c2nnc(N3CCC(C)CC3)c3ccccc23)cc1 | i | 25.1µM* | -0.3% | -10.9 | -60.6%
Cc1cc(Cl)n2nc(C)c(-c3ccc(Cl)cc3)c2n1 | i | -21.7% | 2.0% | -69.0* | 10.8%[15.4 µM]
CC(C)Sc1nc(NCc2ccco2)c2c3c(sc2n1)COC(C)(C)C3 | -118.2%* | 2.5% | 3.0% | -8.9 | 29.1%
O=c1c2ccsc2ncn1Cc1cccc(C(F)(F)F)c1 | i | -1.8% | 2.7% | 16.3 | 12.6µM*
Cc1cc(Cl)c(S(=O)(=O)NC2CCCC2)cc1OCC(=O)NC1CCCCC1 | · | 28.2µM* | 0.9% | -9.2 | -25.8%
CCOc1ccc(/C=N/NC(=O)c2cc3ccccc3cc2OC)cc1 | i | 28.2µM* | 5.0% | -0.1 | -12.3%
CCc1ccc(N2C(=O)CSC23C(=O)N(Cc2cccc(OC)c2)c2ccccc23)cc1 (stereo unspecified) | · | · | 0.6% | · | ·
CC1(C)CC(=O)C(C(c2ccncc2)C2C(=O)CC(C)(C)CC2=O)C(=O)C1 | i | -8.5% | 0.6% | -5.8 | 2.3%
O=C(CS)Nc1ccccc1 | · | · | · | 33.8 | ·
CN(c1ccccc1)S(=O)(=O)c1ccc2c(c1)oc(=O)n2C | i | 6.4% | -0.6% | 3.5 | -50.6%
Cc1nc2cccnc2n1-c1cccc(C(=O)NCc2cccc(Cl)c2)c1 | · | · | 7.0% | -17.4 | ·
Cc1cccc(C)c1NC(=O)c1nc(SC(C)C)ncc1Cl | · | · | 2.3% | · | ·
O=[N+]([O-])c1cccc(S(=O)(=O)Nc2ccc(S(=O)(=O)N3CCCC3)cc2)c1 | i | -8.0% | · | -4.2 | -25.0%
C=CCOc1ccc(C2C(C(=O)c3cccs3)=C(O)C(=O)N2c2nnc(C)s2)cc1 (stereo unspecified) | i | 25.5% | · | -11.5 | 31.6µM*
CCOc1ccc(/C(O)=C2/C(=O)C(=O)N(c3ccccn3)C2c2ccc(F)cc2)c(C)c1 (stereo unspecified) | i | 11.0% | 0.0% | 12.2 | 15.8µM*
Cc1ccc(NC(=O)CSC(N)=O)cc1Cl | i | -14.1% | 0.9% | -8.8 | 13.8%
CCC(C(=O)Nc1nccs1)(C(F)(F)F)C(F)(F)F | i | 31.6µM* | -0.2% | -6.0 | 5.1%
O=C(CCOCCOCCOCCOCCC(=O)Nc1c(I)cc(I)c(C(=O)O)c1I)Nc1c(I)cc(I)c(C(=O)O)c1I | · | · | · | -9.4 | ·
Cc1ccc(F)cc1NC(=O)N1CCN(c2ccnc3cc(Cl)ccc23)CC1 | i | 35.5µM* | 0.1% | -10.5 | -0.8%
O=C(CSc1nc2c([nH]c3ccccc32)c(=O)n1-c1ccccc1)c1ccccc1 | · | · | -1.8% | -109.2* | ·
CCCCN1C(C(=O)c2ccccc2)=C(OC(C)=O)c2ccccc2S1(=O)=O | · | · | 2.7% | -62.8* | ·
CCn1nc([N+](=O)[O-])c(C(C#N)c2nc3cc(C(F)(F)F)ccc3s2)c(Cl)c1=O (stereo unspecified) | i | 28.2µM* | 0.6% | ? | -26.1%
COc1ccc(N2CCN(C(=O)CCCn3c(=S)[nH]c4cc5c(cc4c3=O)OCO5)CC2)cc1 | · | -10.5% | -0.4% | -69.3* | ?
SMILES | Akt phos inh | gsp antag | RXFP1 ag | RXFP1 antagonist | gsp ag
CCc1cc2c(=O)c(-c3ccc4c(c3)OCCO4)coc2cc1OS(C)(=O)=O | i | ? | -2.4% | -84.4* | -15.9%[15.4 µM]
COc1ccccc1CN1CCC(CNC(=O)c2cnn(-c3ccc(Cl)cc3)c2C2CCN(C(=O)OC(C)(C)C)CC2)CC1 | · | · | 3.6% | -61.1* | ·
CCOc1cc(/C=C(\C#N)C(=O)Nc2cccc(C(=O)O)c2)cc(Br)c1OC(=O)c1ccc(OC)cc1 | i | -11.7% | -2.9% | -89.1* | 9.8%
O=C(Nc1ccccc1)c1cccnc1N1CCCC1 | i | 15.3% | -0.4% | 1.4 | -10.8%
CCOC(=O)c1cc(-c2ccc(OC)cc2)n(CCC(=O)NCCc2ccccc2)c1C | · | · | -0.5% | -62.0* | ·
O=C(NC1CCCCC1)C(c1ccccc1F)N(Cc1ccco1)C(=O)c1ccccn1 (stereo unspecified) | i | 0.3% | 0.6% | 3.0 | -1.7%[15.4 µM]
COc1ccc(C(CCNC(C)c2ccccc2)c2ccc(F)cc2)cc1 (stereo unspecified) | i | 2.6% | -1.9% | -65.7* | 0.1%
COc1ccc2nc(NC(=O)c3ccoc3C)sc2c1 | -109.6%* | 4.9% | 0.3% | 0.2 | 1.0%
CCCCCCCCCCCCCC[N+](C)(C)Cc1ccccc1 | · | · | · | -26.5 | ·
CCn1c(SCC(=O)Nc2ccc(OC)cc2)nc2c1c(=O)n(C)c(=O)n2C | i | 6.3% | 29.9% | 3.5 | 11.3%[15.4 µM]
Cc1cc(N2CCOCC2)nc(SCc2ccc(Cl)cc2Cl)n1 | -109.9%* | -7.0% | 0.3% | -6.8 | -0.7%
CCN(c1ccccc1)S(=O)(=O)c1ccc2[nH]cc(C(=O)NCc3ccc(C)cc3)c(=O)c2c1 | · | · | 18.7% | · | ·
c1ccc(Sc2ccccn2)cc1 | i | 11.4% | · | -7.4 | -3.1%[15.4 µM]
N#CC1=C(N)OC2=C(C(=O)CCC2)C1CCc1ccccc1 (stereo unspecified) | i | 8.8% | 2.9% | 3.0 | 3.8%
CCc1ccc2oc(C(=O)NCc3ccc(S(N)(=O)=O)cc3)c(C)c2c1 | i | -1.0% | 17.4% | -120.0* | 17.7%
CC1CCN(c2nnc(-c3ccccc3)c3ccccc23)CC1 | i | ? | 3.4% | -13.0 | 3.1%[15.4 µM]
Cc1ccc(S(=O)(=O)N2CCOCC2)cc1NC(=O)CSc1ccc(Cl)cc1 | i | -3.2% | 0.7% | -10.0 | -42.4%
CCOC(=O)c1ccc(O)c(O)c1 | · | · | · | 11.6 | ·
CCn1cc([N+](=O)[O-])c(C(=O)Nc2nc(-c3ccc(C)cc3)c(C)s2)n1 | i | 0.7% | -0.4% | -6.7 | -50.7%
Cc1ccc(S(=O)(=O)N(Cc2cc3cc4c(cc3[nH]c2=O)OCCO4)CC2CCCO2)cc1 (stereo unspecified) | -105.3%* | 43.6% | ? | -8.9 | 20.3%
